# Data from the supplement of paper PMC10849652.
# Targets with a hit are over-represented here; the source holds about 7,900 in all. About 0.6% of all pairs of compound and target were hits. Values without a mark were called inactive.
# What was measured:
# Experiment in all cases: log2 fold change, soluble protein after heating vs DMSO (PISA); higher = thermal stabilisation; K562 cells, 10 uM, 30 min; active = over 0.2 and 3.5 SD of the protein, either way, in both replicates (recomputed)
# [1] = compound: COC1=CC=C(C=C1)CN2C=CC3=C2C=C(C=C3)C(=O)NO
# In short: (§1)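 K562 cells at 2×10^6 cells/mL were exposed to 10 μM compound for 30 min, then aliquots were heated for 3 min across 48°C-58°C, pooled, and extracted in PBS containing 0.5% NP-40 at 4°C. The supernatant after 21,000xg for 90 min was taken as soluble protein and measured by TMTpro 16plex LC-MS/MS with channel sums equalised. Thermal stability is reported relative to control samples, with values from duplicates. Fold changes are given on a log2 scale.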
# filanesib = compound: CON(C)C(=O)N1N=C(c2cc(F)ccc2F)S[C@@]1(CCCN)c1ccccc1 [filanesib]
# In short: as §1
# zotarolimus = compound: CO[C@H]1C[C@@H]2CC[C@@H](C)[C@@](O)(O2)C(=O)C(=O)N2CCCC[C@H]2C(=O)O[C@H]([C@H](C)C[C@@H]2CC[C@H](n3cnnn3)[C@H](OC)C2)CC(=O)[C@H](C)/C=C(\C)[C@@H](O)[C@@H](OC)C(=O)[C@H](C)C[C@H](C)/C=C/C=C/C=C/1C [zotarolimus]
# In short: as §1
# idasanutlin = compound: COc1cc(C(=O)O)ccc1NC(=O)[C@@H]1N[C@@H](CC(C)(C)C)[C@](C#N)(c2ccc(Cl)cc2F)[C@H]1c1cccc(Cl)c1F [idasanutlin]
# In short: as §1
# alisertib = compound: COc1cc(Nc2ncc3c(n2)-c2ccc(Cl)cc2C(c2c(F)cccc2OC)=NC3)ccc1C(=O)O [alisertib]
# In short: as §1
# [2] = compound: COc1cc2nc(-c3cc(F)ccc3O)nc(N[C@@H]3CNC[C@H]3C(C)(C)O)c2cc1OC
# In short: as §1
# gefitinib = compound: COc1cc2ncnc(Nc3ccc(F)c(Cl)c3)c2cc1OCCCN1CCOCC1 [gefitinib]
# In short: as §1
# [3] = compound: COc1cccc2cc(-c3nc([C@H]4CC[C@H](C(=O)O)CC4)n4ncnc(N)c34)[nH]c12
# In short: as §1
# lapatinib = compound: CS(=O)(=O)CCNCc1ccc(-c2ccc3ncnc(Nc4ccc(OCc5cccc(F)c5)c(Cl)c4)c3c2)o1 [lapatinib]
# In short: as §1
# pictilisib = compound: CS(=O)(=O)N1CCN(Cc2cc3nc(-c4cccc5[nH]ncc45)nc(N4CCOCC4)c3s2)CC1 [pictilisib]
# In short: as §1
# UniProt Q86X95, sequence (Q86X95 whole entry, looked up): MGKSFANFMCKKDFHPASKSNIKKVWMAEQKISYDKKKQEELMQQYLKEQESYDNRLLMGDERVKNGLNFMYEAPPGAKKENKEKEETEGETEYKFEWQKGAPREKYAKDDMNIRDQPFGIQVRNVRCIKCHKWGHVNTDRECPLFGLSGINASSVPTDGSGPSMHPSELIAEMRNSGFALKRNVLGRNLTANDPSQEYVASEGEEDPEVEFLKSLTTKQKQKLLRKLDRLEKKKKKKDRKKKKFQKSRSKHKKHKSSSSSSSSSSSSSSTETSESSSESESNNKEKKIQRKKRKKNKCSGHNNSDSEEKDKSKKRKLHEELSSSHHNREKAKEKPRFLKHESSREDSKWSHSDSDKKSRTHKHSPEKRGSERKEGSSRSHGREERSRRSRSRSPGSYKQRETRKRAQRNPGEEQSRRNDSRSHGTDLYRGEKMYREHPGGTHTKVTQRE
# UniProt O43529, sequence (O43529 whole entry, looked up): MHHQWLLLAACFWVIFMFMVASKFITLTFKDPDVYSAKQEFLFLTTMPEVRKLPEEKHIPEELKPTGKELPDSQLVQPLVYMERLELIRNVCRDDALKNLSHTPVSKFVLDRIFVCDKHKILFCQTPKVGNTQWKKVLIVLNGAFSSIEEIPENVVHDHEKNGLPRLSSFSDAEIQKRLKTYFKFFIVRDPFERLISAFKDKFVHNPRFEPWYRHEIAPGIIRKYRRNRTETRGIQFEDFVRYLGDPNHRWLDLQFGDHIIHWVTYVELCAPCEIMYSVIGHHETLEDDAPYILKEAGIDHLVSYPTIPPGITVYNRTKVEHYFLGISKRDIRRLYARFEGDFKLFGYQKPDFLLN
# UniProt Q2TAC2, sequence (Q2TAC2 whole entry, looked up): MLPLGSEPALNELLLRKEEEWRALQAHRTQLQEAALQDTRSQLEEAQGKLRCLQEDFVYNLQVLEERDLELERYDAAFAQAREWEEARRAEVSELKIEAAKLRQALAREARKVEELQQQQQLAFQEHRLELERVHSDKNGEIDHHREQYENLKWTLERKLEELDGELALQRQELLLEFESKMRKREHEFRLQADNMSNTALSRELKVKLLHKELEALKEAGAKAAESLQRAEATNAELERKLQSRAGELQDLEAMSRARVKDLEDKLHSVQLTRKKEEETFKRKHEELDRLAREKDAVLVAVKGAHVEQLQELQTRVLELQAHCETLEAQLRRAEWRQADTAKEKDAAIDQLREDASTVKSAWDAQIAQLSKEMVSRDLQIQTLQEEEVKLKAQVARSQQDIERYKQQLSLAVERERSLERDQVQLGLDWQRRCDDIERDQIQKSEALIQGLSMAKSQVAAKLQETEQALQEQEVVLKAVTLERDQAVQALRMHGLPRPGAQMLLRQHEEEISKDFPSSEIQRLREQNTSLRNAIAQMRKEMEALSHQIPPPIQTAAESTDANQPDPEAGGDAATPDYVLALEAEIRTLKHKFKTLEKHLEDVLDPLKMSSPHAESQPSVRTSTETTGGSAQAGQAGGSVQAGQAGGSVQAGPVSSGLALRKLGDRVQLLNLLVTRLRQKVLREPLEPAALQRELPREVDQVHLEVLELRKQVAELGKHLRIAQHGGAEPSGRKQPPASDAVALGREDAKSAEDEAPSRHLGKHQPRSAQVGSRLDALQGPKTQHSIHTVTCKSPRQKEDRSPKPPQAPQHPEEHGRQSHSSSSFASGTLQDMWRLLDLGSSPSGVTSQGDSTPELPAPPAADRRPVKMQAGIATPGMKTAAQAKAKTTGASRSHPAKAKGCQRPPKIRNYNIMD
# UniProt Q6UUV9, sequence (Q6UUV9 whole entry, looked up): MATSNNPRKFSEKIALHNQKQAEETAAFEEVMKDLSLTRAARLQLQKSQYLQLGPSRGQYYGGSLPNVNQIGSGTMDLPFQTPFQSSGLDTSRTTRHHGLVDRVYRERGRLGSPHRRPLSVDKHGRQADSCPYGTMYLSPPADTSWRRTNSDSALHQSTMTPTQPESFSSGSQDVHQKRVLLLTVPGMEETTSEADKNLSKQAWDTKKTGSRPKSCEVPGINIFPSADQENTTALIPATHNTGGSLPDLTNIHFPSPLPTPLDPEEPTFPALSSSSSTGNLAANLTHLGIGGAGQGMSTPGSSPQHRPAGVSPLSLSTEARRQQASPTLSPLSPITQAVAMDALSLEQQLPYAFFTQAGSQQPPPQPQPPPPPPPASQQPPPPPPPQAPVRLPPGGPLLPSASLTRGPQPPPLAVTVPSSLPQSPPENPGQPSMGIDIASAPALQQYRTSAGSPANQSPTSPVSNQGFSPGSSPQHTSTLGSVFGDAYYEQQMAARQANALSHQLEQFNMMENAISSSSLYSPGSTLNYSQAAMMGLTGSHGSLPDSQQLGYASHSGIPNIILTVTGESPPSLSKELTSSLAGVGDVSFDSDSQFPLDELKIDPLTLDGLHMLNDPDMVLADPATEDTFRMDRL
# UniProt O75122, sequence (O75122 whole entry, looked up): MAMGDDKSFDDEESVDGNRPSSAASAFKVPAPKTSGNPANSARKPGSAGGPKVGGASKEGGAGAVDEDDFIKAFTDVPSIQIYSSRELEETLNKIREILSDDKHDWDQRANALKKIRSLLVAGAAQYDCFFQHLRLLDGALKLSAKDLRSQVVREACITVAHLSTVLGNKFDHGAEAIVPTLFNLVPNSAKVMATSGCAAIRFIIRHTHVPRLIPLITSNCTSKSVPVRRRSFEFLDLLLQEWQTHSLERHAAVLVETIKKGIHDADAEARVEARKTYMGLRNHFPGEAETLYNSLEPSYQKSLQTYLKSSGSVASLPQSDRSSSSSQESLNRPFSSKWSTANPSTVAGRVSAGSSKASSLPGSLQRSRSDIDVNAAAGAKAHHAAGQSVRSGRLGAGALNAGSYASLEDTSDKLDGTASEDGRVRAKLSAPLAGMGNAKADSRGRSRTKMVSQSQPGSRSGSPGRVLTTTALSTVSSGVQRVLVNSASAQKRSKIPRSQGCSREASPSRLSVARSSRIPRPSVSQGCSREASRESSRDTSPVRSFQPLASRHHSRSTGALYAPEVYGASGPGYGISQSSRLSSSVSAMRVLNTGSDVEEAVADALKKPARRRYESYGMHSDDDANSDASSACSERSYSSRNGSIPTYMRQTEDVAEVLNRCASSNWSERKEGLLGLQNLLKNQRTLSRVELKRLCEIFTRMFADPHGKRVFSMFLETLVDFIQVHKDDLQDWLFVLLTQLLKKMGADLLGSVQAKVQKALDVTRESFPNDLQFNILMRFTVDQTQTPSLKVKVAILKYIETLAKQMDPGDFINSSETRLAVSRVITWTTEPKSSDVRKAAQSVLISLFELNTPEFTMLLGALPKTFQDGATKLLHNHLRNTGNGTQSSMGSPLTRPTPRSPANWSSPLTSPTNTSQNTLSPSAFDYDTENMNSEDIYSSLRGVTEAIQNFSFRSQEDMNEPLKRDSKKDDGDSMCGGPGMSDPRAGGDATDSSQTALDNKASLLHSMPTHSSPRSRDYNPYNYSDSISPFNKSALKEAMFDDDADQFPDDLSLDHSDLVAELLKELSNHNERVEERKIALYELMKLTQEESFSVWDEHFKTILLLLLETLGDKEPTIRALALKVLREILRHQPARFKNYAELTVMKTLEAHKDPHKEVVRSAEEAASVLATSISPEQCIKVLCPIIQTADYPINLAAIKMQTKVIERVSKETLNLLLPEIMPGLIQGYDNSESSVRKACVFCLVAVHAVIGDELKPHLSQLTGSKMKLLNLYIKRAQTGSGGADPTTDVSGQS
# UniProt Q6UUV7, sequence (Q6UUV7 whole entry, looked up): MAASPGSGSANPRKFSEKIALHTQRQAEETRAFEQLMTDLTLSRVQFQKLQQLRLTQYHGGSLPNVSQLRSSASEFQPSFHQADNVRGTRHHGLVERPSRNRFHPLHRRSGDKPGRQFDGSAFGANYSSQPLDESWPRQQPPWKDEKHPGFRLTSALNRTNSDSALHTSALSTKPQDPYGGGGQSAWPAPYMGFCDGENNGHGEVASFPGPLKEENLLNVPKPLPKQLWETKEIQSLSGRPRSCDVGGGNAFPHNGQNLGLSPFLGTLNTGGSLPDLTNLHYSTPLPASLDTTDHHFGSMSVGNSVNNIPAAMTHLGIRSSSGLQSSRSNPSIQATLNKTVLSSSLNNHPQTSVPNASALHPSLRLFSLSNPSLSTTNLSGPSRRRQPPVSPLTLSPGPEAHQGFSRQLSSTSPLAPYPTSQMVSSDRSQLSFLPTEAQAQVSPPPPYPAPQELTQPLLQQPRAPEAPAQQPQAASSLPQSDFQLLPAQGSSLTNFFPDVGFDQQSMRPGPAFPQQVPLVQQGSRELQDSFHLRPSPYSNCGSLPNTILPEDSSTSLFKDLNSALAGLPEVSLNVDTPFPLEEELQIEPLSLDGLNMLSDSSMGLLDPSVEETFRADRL
# UniProt Q9BSQ5, sequence (Q9BSQ5 whole entry, looked up): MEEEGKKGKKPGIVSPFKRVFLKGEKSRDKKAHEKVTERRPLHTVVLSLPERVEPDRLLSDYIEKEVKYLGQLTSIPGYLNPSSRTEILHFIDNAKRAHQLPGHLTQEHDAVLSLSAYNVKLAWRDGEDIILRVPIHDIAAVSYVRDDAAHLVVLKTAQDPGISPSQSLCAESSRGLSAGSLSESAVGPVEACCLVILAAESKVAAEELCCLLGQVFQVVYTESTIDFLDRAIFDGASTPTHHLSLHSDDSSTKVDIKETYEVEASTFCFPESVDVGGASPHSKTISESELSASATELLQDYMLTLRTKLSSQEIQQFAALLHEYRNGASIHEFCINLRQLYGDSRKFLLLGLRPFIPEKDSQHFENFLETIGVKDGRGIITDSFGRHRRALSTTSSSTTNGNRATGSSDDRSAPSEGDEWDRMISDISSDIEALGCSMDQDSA
# UniProt Q7Z4R8, sequence (Q7Z4R8 whole entry, looked up): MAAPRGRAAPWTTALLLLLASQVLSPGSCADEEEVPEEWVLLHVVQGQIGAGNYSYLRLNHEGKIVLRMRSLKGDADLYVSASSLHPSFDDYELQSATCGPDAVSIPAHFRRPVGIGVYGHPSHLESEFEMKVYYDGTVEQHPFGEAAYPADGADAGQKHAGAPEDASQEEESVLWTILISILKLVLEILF
# UniProt Q14061, sequence (Q14061 whole entry, looked up): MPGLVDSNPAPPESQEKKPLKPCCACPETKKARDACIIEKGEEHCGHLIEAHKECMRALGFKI
Target,log2 fold change [1],log2 fold change (filanesib),log2 fold change (zotarolimus),log2 fold change (idasanutlin),log2 fold change (alisertib),log2 fold change [2],log2 fold change (gefitinib),log2 fold change [3],log2 fold change (lapatinib),log2 fold change (pictilisib)
CD53 (UniProt P19397),-0.1,0.025,-0.022,0.084,-0.04,0.154,0.053,0.102,-0.208,0.276
COMMD1 (UniProt Q8N668),0.054,0.06,,,-0.151,0.029,-0.01,-0.04,-0.029,0.006
CDC26 (UniProt Q8NHZ8),-0.031,0.085,-0.011,-0.053,-0.023,0,0.003,-0.017,-0.023,-0.125
CRLS1 (UniProt Q9UJA2),0.044,-0.125,0.005,,-0.071,-0.229,0.021,0.075,0.046,-0.029
CCM2 isoform 2 (UniProt Q9BSQ5),-0.093,0.026,0.057,,-0.04,0.154,,0.056,0.006,0.022
CDK17 isoform 2 (UniProt Q00537),-0.031,-0.024,-0.208,0.03,0.508,0.051,,0.103,0.049,0.158
CASP9 (UniProt P55211),0.095,0.169,-0.043,-0.008,,0.02,0.146,,-0.034,-0.019
CSNK1A1 (UniProt P48729),0.147,0.08,0.024,0.094,,-0.214,-0.106,-0.036,0.019,0.024
CCDC57 (UniProt Q2TAC2),0.006,0.01,-0.081,,0.013,-0.008,0.009,0.063,0.07,
CRTC1 isoform 2 (UniProt Q6UUV9),-0.39 (active),-0.002,,-0.021,,0.138,,,0.028,-0.013
CIR1 (UniProt Q86X95),-0.022,0.247,-0.064,0.161,-0.081,-0.019,,-0.024,0.078,-0.365
C1D (UniProt Q13901),-0.171,-0.041,,0.12,-0.138,-0.101,0.043,-0.027,0.006,0.012
CFAP36 isoform 2 (UniProt Q96G28),0.12,0.055,0.162,-0.02,-0.049,0.001,,0.019,0.082,0.241
C6orf120 (UniProt Q7Z4R8),0.003,-0.053,,,,-0.135,-0.008,,-0.114,
CHST10 (UniProt O43529),-0.11,0.021,0.088,0.062,-0.014,-0.073,-0.071,0.088,0.058,0.027
CASP8 isoform 9 (UniProt Q14790),-0.087,-0.017,,-0.086,-0.107,0.023,-0.153,0.044,-0.028,0.127
CAB39L (UniProt Q9H9S4),-0.063,-0.07,,-0.052,,0.07,,,0.057,0.029
COX17 (UniProt Q14061),0.183,-0.059,0.034,0.059,-0.112,,-0.055,0.02,,0.092
CRTC2 (UniProt Q53ET0),-0.004,-0.019,,0.086,0,-0.509 (active),-0.056,0.066,0.079,
CSTF3 (UniProt Q12996),-0.008,-0.041,-0.033,-0.087,-0.056,0.176,-0.005,0.022,-0.012,0.066

Target,log2 fold change [1],log2 fold change (filanesib),log2 fold change (zotarolimus),log2 fold change (idasanutlin),log2 fold change (alisertib),log2 fold change [2],log2 fold change (gefitinib),log2 fold change [3],log2 fold change (lapatinib),log2 fold change (pictilisib)
CENPE (UniProt Q02224),-0.355,0.445,0.288,-0.407,,-0.068,,,0.024,0.048
CRYM-AS1 (UniProt A6NIL9),0.159,0.047,0.146,-0.364,0.037,,-0.16,-0.041,,0.109
C15orf41 (UniProt Q9Y2V0),-0.057,-0.021,-0.096,-0.023,,0.011,,,-0.018,0.047
CAV2 (UniProt P51636),-0.046,0.131,,0,-0.083,-0.011,0.137,0.026,-0.018,0.031
CLASP2 (UniProt O75122),0.015,,0.235,0.101,-0.025,0.125,0.071,0.072,0.032,
CHCHD1 (UniProt Q96BP2),0.037,-0.017,-0.001,0.082,-0.077,-0.198,-0.042,0.161,-0.055,-0.193
COG2 (UniProt Q14746),-0.006,0.25,-0.048,-0.053,0.58,,-0.187,0.631 (active),,
CDK8 (UniProt P49336),0.03,0.008,-0.044,-0.136,-0.137,-0.105,,-0.005,-0.047,0.038
CCNT2 (UniProt O60583),,0.102,,0.143,0.039,-0.291,0.163,-0.131,0.085,0.121
CAD (UniProt H7BZB3),,,,-0.006,,,,,,
C5orf30 (UniProt Q96GV9),,,,0.022,,-0.094,,,-0.21,
CCNDBP1 (UniProt O95273),,0.016,-0.102,0.063,-0.012,,-0.33 (active),0.125,,0.009
CPNE5 (UniProt Q9HCH3),,,-0.102,,,,,,,
CLINT1 (UniProt Q14677),-0.371,,0.263,-0.012,-0.137,,0.077,-0.055,,
"CCDC187, A0A1W2PQX5",,,,-0.051,,,-0.312,,,0.191
CD84 (UniProt Q9UIB8),,-0.009,-0.194,-0.082,,,,,,
CRTC3 (UniProt Q6UUV7),,0.015,-0.059,,0.202,-0.86 (active),,-0.107,0.078,
CNOT4 isoform 9 (UniProt O95628),-0.018,,-0.373 (active),-0.334 (active),0.018,0.106,0.053,0.019,-0.083,0.045
CFAP47 (UniProt Q6ZTR5),,,,-0.496,,0.031,,,-0.106,
COMMD3-BMI1 (UniProt R4GMX3),,-0.08,-0.12,0.093,,0.519 (active),-0.029,,-0.445,0.135
